The record followed here is PubChem BioAssay (Tox21).

SMILES strings stand for the structures. Inconclusive results are not listed. A number with no mark means an inactive call. Activity calls are given as the source filed them. Unless noted, calls follow the shape of the full dose curve.

Experiment [1] can be described thus: qHTS assay to identify small molecule antagonists of the peroxisome proliferator-activated receptor delta (PPARd) signaling pathway - cell viability counter screen (AID 743213; active = well fitted curve in the direction sought with a large enough effect in the repeat runs; an effect the other way counts as inactive or inconclusive; also: nearly all actives have a fitted effect of over 50% in size). The procedure, abridged:
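Viability counter-screen, qHTS format: PPARd-bla HEK293H, L165041 300 nM final, 17 h compound exposure at 37 C, CellTiter-Glo luminescence after 30 min RT.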

The target of experiment [2] is Bile acid receptor (Homo sapiens) (UniProt Q96RI1). Nature of the experiment: qHTS assay to identify small molecule antagonists of the farnesoid-X-receptor (FXR) signaling pathway (AID 743217; active = well fitted inhibition curve with a large enough effect in the signal ratio in the repeat runs, not every such curve was filed as active; the % refers to the signal ratio). The procedure, abridged:
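Antagonist mode against 50 uM (final) chenodeoxycholic acid stimulation in FXR-bla HEK 293T cells, 16 h at 37 °C. Inhibition detected as reduced beta-lactamase activity via LiveBLAzer B/G FRET fluorescence after 2 h at room temperature.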
In general terms: Quantitative high-throughput screening tests each substance at several concentrations.

A short description of experiment [3]: qHTS assay to identify small molecule agonists of the farnesoid-X-receptor (FXR) signaling pathway - cell viability counter screen (AID 743218; active = well fitted curve in the direction sought with a large enough effect in the repeat runs; an effect the other way counts as inactive or inconclusive; also: nearly all actives have a fitted effect of over 45% in size; also: potency is read from the fitted curve at half-maximal effect). A digest of the protocol:
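Cytotoxicity counter-screen run in parallel, same wells: FXR-UAS-bla HEK 293T cells dosed 16 h at 37 C, viability read by CellTiter-Glo luminescence after 30 min at room temperature.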

Experiment [4] is described as follows: qHTS assay to identify small molecule antagonists of the farnesoid-X-receptor (FXR) signaling pathway - cell viability counter screen (AID 743221; active = well fitted cell-killing curve with a large enough effect in the repeat runs, not every such curve was filed as active; also: nearly all actives have a fitted effect of over 50% in size). A digest of the protocol: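 Cytotoxicity counter screen run in the FXR-bla reporter wells: HEK 293T cells exposed to compound with 50 uM (final) chenodeoxycholic acid for 16 h, 37 C, then viability measured by CellTiter-Glo luminescence after 30 min, room temperature.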

In experiment [5] the target is Vitamin D3 receptor (Homo sapiens) (UniProt P11473). Put plainly: qHTS assay to identify small molecule agonists of the vitamin D receptor (VDR) signaling pathway (AID 743222). A digest of the protocol:
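Quantitative HTS agonist-mode screen: compounds in DMSO were pin-transferred onto VDR-bla cells and incubated 16 h at 37C, 5% CO2. Reporter activity was detected with LiveBLAzer B/G FRET substrate after 2 h at room temperature.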

The target is the same in experiment [6]. Nature of the experiment: qHTS assay to identify small molecule antagonists of the vitamin D receptor (VDR) signaling pathway (AID 743223; active = well fitted inhibition curve with a large enough effect in the signal ratio in the repeat runs, not every such curve was filed as active; the % refers to the signal ratio). The procedure, abridged: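 Antagonist mode: compound added to VDR-bla cells alongside agonist 1alpha,25-dihydroxyvitamin D3 (3 nM final), incubation 16 h at 37C. Read-out is LiveBLAzer FRET fluorescence, 2 h at room temperature.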

Experiment [7] is described as follows: qHTS assay to identify small molecule agonists of the vitamin D receptor (VDR) signaling pathway - cell viability counter screen (AID 743224; active = well fitted curve in the direction sought with a large enough effect in the repeat runs; an effect the other way counts as inactive or inconclusive; also: series mostly up to about 63 µM; nearly all actives have a fitted effect of over 50% in size). The procedure, abridged: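 Viability is measured in the same wells as the VDR-bla reporter assay: after 16 h compound treatment and 2 h substrate loading, CellTiter-Glo is added and luminescence read 30 min later.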

A short description of experiment [8]: qHTS assay to identify small molecule antagonists of the vitamin D receptor (VDR) signaling pathway - cell viability counter screen (AID 743225; active = well fitted curve in the direction sought with a large enough effect in the repeat runs; an effect the other way counts as inactive or inconclusive; also: nearly all actives have a fitted effect of over 50% in size). A digest of the protocol: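 Cytotoxicity counter screen read by CellTiter-Glo luminescence (30 min, room temperature) in the same wells as the VDR-bla antagonist readout. HEK 293T VDR-UAS-bla cells had 16 h at 37C with compound and 3 nM (final) 1-alpha,25-dihydroxyvitamin D3, then 2 h with FRET substrate.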

Experiment [9] can be described thus: qHTS assay to identify small molecule agonists of the NFkB signaling pathway (AID 1159509; active = well fitted curve in the direction sought with a large enough effect in the signal ratio in the repeat runs, not every such curve was filed as active; the % refers to the signal ratio; also: series mostly up to about 61 µM). The procedure, abridged: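 NFkB-bla ME-180 cells carry a beta-lactamase reporter under an NF-kB response element. They were plated overnight, then exposed to compounds for 5 h at 37 C. Read-out is LiveBLAzer FRET after 1.5 hr at room temperature (405 nm excitation; 460/530 nm emission).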

Experiment [10] is described as follows: qHTS assay to identify small molecule agonists of the NFkB signaling pathway - cell viability counter screen (AID 1159515). Also: series mostly up to about 61 µM; nearly all actives have a fitted effect of over 55% in size. A digest of the protocol:
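Multiplexed viability readout: after the 5 hr compound exposure and 1.5 hr FRET substrate step, CellTiter-Glo reagent went into the same NFkB-bla ME-180 wells; ATP luminescence was measured after 30 min at room temperature.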

Experiment [11] is described as follows: qHTS assay to identify small molecule agonists of the endoplasmic reticulum stress response signaling pathway (AID 1159516; active = well fitted activation curve with a large enough effect in the signal ratio in the repeat runs, not every such curve was filed as active; the % refers to the signal ratio). A digest of the protocol: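 Tox21 10K library screened in quantitative HTS format on ESRE-bla HeLa cells, a beta-lactamase reporter under ER stress response element control; 5 hr treatment, FRET read.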
Experiment [12] in a line: qHTS assay to identify small molecule agonists of the endoplasmic reticulum stress response signaling pathway - cell viability counter screen (AID 1159517). The procedure, abridged: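 CellTiter-Glo was added to wells already read for beta-lactamase FRET, and luminescence was recorded 30 min later. Cells: ESRE-bla HeLa, 1,500 per well, compound exposure 5 hr at 37 C.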

The nature of experiment [13]: qHTS assay to identify small molecule antagonists of the retinoid-related orphan receptor gamma (ROR-gamma) signaling pathway - cell viability counter screen (AID 1159520; active = well fitted curve in the direction sought with a large enough effect in the repeat runs; an effect the other way counts as inactive or inconclusive; also: nearly all actives have a fitted effect of over 50% in size). A digest of the protocol: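 Tet-on ROR gamma CHO cells (1,000/well) were plated 4 hr, given compounds in DMSO for 2 hr at 37 C, then induced with 1 uM final doxycycline for 16 hr. Viability was read as ATP by CellTiter-Glo luminescence after 30 min.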

Experiment [14] can be described thus: qHTS assay to identify small molecule agonists of the AP-1 signaling pathway - cell viability counter screen (AID 1159525). Also: nearly all actives have a fitted effect of over 55% in size. The procedure, abridged: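 ME-180 AP-1-bla, 2500 cells/well, Opti-MEM + 0.5% dialyzed FBS; overnight 37 °C; cpd 15-pt titration, 5 h 37 °C; CellTiter-Glo 30 min RT; luminescence read; normalised to TOAB and DMSO controls.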
Experiment [15] is described as follows: qHTS assay to identify small molecule agonists of the AP-1 signaling pathway (AID 1159526).
The target in experiment [16] is Peroxisome proliferator-activated receptor delta (Homo sapiens) (UniProt Q03181). Nature of the experiment: qHTS assay to identify small molecule agonists of the peroxisome proliferator-activated receptor delta (PPARd) signaling pathway (AID 743212). The procedure, abridged: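 A PPARd-bla HEK293H line with beta-lactamase under an Upstream Activator Sequence is treated with compounds at 37 C. Substrate loading for 2 h at room temperature precedes the fluorescence measurement.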

The target is the same in experiment [17]. Nature of the experiment: qHTS assay to identify small molecule antagonists of the peroxisome proliferator-activated receptor delta (PPARd) signaling pathway (AID 743215; active = well fitted inhibition curve with a large enough effect in the signal ratio in the repeat runs, not every such curve was filed as active; the % refers to the signal ratio;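 also: cells stimulated with agonist L165041 at 300 nM final during compound exposure; series mostly up to about 62 µM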). The procedure, abridged:
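Inhibition of L165041-driven (300 nM final) PPARd signaling is scored in HEK293H UAS-bla cells. Exposure lasts 17 h at 37 C; beta-lactamase activity is then read by FRET substrate fluorescence after 2 h at room temperature.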

Experiment [18] addresses Bile acid receptor (Homo sapiens) (UniProt Q96RI1). Nature of the experiment: qHTS assay to identify small molecule agonists of the farnesoid-X-receptor (FXR) signaling pathway (AID 743220; active = well fitted activation curve with a large enough effect in the signal ratio in the repeat runs, not every such curve was filed as active; the % refers to the signal ratio). The procedure, abridged:
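Beta-lactamase reporter under UAS control in GeneBLAzer FXR HEK 293T cells (5000/well) measured with LiveBLAzer FRET substrate after 2 h at room temperature. Compound exposure lasted 16 h at 37C.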

Experiment [19] deals with Nuclear receptor ROR-gamma (Homo sapiens) (UniProt P51449). Nature of the experiment: qHTS assay to identify small molecule antagonists of the retinoid-related orphan receptor gamma (ROR-gamma) signaling pathway (AID 1159521; active = well fitted curve in the direction sought with a large enough effect in the repeat runs; an effect the other way counts as inactive or inconclusive). A digest of the protocol:
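Antagonist read-out: drop in luminescence (ONE-Glo) from an RORE-LUC reporter in CHO cells with doxycycline-inducible ROR-gamma; 2 hr compound pretreatment, 1 uM doxycycline, 16 hr incubation at 37 C.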

The target of experiment [20] is Retinoic acid receptor RXR-alpha (Homo sapiens) (UniProt P19793). Put plainly: qHTS assay to identify small molecule agonists of the RXR signaling pathway (AID 1159527). Also: nearly all actives have a fitted effect of over 35% in size. The procedure, abridged:
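Agonist-mode beta-lactamase reporter assay: HEK 293T RXR-alpha-UAS-bla cells treated 16 hr at 37 C with compounds, 9-cis retinoic acid as positive control. LiveBLAzer FRET substrate, 405 nm excitation, 460/530 nm emission.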

Chain of Peroxisome proliferator-activated receptor delta (Homo sapiens) (Q03181 whole entry, looked up): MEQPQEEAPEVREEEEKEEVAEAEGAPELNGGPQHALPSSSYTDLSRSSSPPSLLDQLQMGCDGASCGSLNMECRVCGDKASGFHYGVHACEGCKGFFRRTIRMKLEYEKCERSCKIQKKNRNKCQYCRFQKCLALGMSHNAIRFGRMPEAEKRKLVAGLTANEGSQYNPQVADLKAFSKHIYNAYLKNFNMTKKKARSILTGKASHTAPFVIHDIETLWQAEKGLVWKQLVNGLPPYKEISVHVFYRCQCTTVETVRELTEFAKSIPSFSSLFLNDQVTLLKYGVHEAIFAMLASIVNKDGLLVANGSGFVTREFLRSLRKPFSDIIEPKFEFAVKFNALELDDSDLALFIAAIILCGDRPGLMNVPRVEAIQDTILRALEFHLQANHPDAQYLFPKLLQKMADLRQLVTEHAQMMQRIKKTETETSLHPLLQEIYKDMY
Chain of Vitamin D3 receptor (Homo sapiens) (P11473 whole entry, looked up): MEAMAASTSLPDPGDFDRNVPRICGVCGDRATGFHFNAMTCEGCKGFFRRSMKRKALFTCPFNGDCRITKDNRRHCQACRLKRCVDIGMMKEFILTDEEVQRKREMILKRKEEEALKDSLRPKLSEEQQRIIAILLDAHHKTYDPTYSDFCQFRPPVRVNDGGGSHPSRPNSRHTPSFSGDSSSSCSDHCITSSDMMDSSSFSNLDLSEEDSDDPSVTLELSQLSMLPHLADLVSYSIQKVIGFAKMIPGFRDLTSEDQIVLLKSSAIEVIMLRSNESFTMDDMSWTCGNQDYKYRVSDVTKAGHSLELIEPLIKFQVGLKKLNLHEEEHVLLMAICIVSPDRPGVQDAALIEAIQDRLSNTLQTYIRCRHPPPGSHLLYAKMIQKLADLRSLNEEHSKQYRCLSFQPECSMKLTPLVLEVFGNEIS
Chain of Bile acid receptor (Homo sapiens) (Q96RI1 whole entry, looked up): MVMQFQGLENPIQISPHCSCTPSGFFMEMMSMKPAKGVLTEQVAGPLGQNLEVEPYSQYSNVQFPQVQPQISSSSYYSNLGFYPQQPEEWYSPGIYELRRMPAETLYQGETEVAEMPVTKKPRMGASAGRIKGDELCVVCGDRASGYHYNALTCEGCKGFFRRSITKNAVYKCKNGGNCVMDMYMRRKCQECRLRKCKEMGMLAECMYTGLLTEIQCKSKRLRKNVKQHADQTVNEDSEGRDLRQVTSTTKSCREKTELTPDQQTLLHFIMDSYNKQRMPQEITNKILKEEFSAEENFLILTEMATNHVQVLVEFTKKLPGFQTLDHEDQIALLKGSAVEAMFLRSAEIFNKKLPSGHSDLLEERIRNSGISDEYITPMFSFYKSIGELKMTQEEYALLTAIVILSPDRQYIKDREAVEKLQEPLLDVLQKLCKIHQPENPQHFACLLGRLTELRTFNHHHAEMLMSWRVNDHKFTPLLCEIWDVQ
Chain of Retinoic acid receptor RXR-alpha (Homo sapiens) (P19793 whole entry, looked up): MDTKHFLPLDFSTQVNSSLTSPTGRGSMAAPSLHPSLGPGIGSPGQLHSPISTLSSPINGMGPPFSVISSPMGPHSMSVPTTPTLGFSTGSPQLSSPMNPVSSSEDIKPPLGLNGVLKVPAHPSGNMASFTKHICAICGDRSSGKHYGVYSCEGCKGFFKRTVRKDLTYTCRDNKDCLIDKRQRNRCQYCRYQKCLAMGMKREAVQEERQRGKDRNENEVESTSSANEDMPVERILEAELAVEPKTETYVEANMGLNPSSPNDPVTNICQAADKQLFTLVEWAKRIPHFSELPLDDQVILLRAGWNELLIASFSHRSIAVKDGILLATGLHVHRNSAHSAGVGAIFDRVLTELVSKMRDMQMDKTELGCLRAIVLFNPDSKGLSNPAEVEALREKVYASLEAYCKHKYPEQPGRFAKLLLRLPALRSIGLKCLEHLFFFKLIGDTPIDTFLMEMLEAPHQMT

With `Nc1ccc(S(=O)(=O)O)cc1`, the Potency entry in experiment [1], in experiment [2], in experiment [3], in experiment [4], in experiment [7] and in [8] was “inactive” in each case. In experiment [13], the Potency result was “inactive”. Also, the outcome in experiment [5], in experiment [6], in experiment [9], in experiment [10], in experiment [11] and in experiment [12] was inactive. The compound was called inactive in experiment [14] and in experiment [15].

As for `CC1=NN(c2ccc(C(=O)O)cc2)C(=O)C1`, the Potency entry in experiment [16], in experiment [1], in [17], in [3], in experiment [4] and in experiment [7] was “inactive” each time. The Potency entry in [8] and in experiment [13] was “inactive” each time. Further, the outcome in [5], in experiment [9], in [10], in experiment [11], in experiment [12] and in experiment [14] was inactive. In addition, in experiment [15], the result was inactive.

Take `CC(=O)Oc1ccc(C(=C2CCCCC2)c2ccc(OC(C)=O)cc2)cc1`: the Potency entry in experiment [1], in experiment [2], in experiment [18], in experiment [4], in experiment [8] and in experiment [13] was “inactive” throughout. Moreover, the outcome in experiment [9], in [10], in [11], in experiment [12], in experiment [14] and in [15] was inactive.

Take `CCC(Cc1ccccc1)(C(=O)c1ccc(N2CCOCC2)cc1)N(C)C` (stereo not drawn): the Potency entry in experiment [16], in experiment [1], in experiment [17], in [18], in experiment [4] and in experiment [13] was “inactive” in each case. Further, the outcome in experiment [5], in experiment [9], in experiment [10], in experiment [11], in experiment [12] and in experiment [14] was inactive. The result in experiment [15] was inactive.

In the case of `CCOC(=O)c1ccccc1C`, the Potency result in [1], in experiment [2], in experiment [18], in [7] and in [13] was “inactive” each time. Also, the outcome in experiment [9], in experiment [10], in [11], in experiment [12], in experiment [14] and in experiment [15] was inactive.

`O=C(O)c1cccc(O)c1`: the Potency entry in experiment [2], in experiment [3], in experiment [4], in experiment [7], in experiment [8] and in experiment [13] was “inactive” throughout. For the same compound, the outcome in experiment [9], in [10], in experiment [11], in experiment [12], in experiment [14] and in experiment [15] was inactive.

As for `Cc1nc2ccccn2c(=O)c1CCN1CCC(C(=O)c2ccc(F)cc2)CC1`, the Potency entry in [1], in experiment [17], in experiment [2], in [4], in [7] and in experiment [13] was “inactive” each time. For the same compound, the Potency result in [19] and in experiment [20] was “inactive” each time. The compound was called inactive in [6], in experiment [9], in [10], in experiment [11], in [14] and in experiment [15].

`CC1(C)O[C@@H]2C[C@H]3[C@@H]4CCC5=CC(=O)C=C[C@]5(C)[C@H]4[C@@H](O)C[C@]3(C)[C@]2(C(=O)CO)O1`: the Potency result in experiment [1], in experiment [3], in [4], in experiment [7] and in experiment [20] was “inactive” each time. Moreover, the result in experiment [5], in [9], in experiment [10], in [11], in experiment [12] and in [14] was inactive.

On to `CC1=C(/C=C/C(C)=C\C=C\C(C)=C\C(=O)O)C(C)(C)CCC1`, for which the Potency entry in [1], in experiment [3], in experiment [4] and in experiment [7] was “inactive” each time. In addition, the compound was called inactive in [5], in [6], in experiment [9], in experiment [10], in experiment [11] and in experiment [12]. The compound was called inactive in experiment [14] and in [15].

Regarding `Cc1c(C(=O)NN2CCCCC2)nn(-c2ccc(Cl)cc2Cl)c1-c1ccc(Cl)cc1`, in experiment [3], the Potency was 33.5 µM (active). For the same compound, the Potency result in experiment [18] is “inactive”. Also, the result in [9], in experiment [10], in [11], in experiment [12], in [14] and in experiment [15] was inactive.
